Source: PubChem BioAssay
Unmarked numbers belong to inactive results. For some of these results: Results with a measured potency or affinity are listed apart. The source made the active and inactive calls. Unless noted, no rule for the calls is given here.

Experiments:
[1] = antimalarial activity against Dd2 strain (AID 2302;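 active = growth inhibition above 50% at the single 2 µM test dose, taken to imply half-maximal potency below 2 µM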;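 also: 0% = DMSO untreated growth and 100% = chloroquine plus artemisinin killed control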); details: P. falciparum Dd2 in RBCs, LDH growth readout, 72 h; at 2 µM; stronger effect = higher value
[2] = human hepatoma cell viability loss – ATP luminescence, cytotoxicity control for P. falciparum antimalarial project, primary screen (AID 2303;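 active = inhibition above 50%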;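 also: 0% = DMSO wells and 100% = digitonin-killed cells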); details: HepG2 viability, 24-48 h, at 10 µM, stronger effect = higher value
[3] = molecular target: L-lactate dehydrogenase (Plasmodium falciparum (isolate CDC / Honduras)) (UniProt Q27743); test: PfLDH activity inhibition – cell lysate, 3D7 strain, counter-screen for P. falciparum growth inhibition project (AID 2304);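 also: 0% = vehicle and 100% = reference inhibitor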; details: P. falciparum 3D7 crude extract, LDH APAD/NBT absorbance; at 2 µM; stronger effect = higher value
L-lactate dehydrogenase (Plasmodium falciparum (isolate CDC / Honduras)), sequence (Q27743 whole entry, looked up): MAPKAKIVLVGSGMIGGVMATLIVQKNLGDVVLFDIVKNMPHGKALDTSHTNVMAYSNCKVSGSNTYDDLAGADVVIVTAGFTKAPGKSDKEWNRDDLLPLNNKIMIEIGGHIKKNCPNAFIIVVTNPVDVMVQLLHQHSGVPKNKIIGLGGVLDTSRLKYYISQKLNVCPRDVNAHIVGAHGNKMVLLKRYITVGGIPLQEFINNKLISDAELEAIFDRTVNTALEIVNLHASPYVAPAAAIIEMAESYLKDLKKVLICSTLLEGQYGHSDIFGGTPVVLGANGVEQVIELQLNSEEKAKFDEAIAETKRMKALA

[4] = inhibition of 3D7 malaria parasite growth – strain 3D7 (AID 2306);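 also: 0% = DMSO wells and 100% = chloroquine plus artemisinin control wells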; details: P. falciparum 3D7 erythrocytic growth, LDH absorbance, 72 h; at 2 µM; stronger effect = higher value
[5] = molecular target: Calcium-dependent protein kinase 1 (Plasmodium falciparum (isolate 3D7)) (UniProt P62344); test: PfCDPK1 kinase inhibitors, biochemical, TCAMS library (AID 1159585; cut-off not given, nearly all actives have IC50 up to about 0.98 µM;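 also: inhibitors leave more ATP so luminescence rises with inhibition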); details: recombinant PfCDPK1, Kinase-Glo ATP depletion luminescence
Calcium-dependent protein kinase 1 (Plasmodium falciparum (isolate 3D7)), sequence (P62344 whole entry, looked up): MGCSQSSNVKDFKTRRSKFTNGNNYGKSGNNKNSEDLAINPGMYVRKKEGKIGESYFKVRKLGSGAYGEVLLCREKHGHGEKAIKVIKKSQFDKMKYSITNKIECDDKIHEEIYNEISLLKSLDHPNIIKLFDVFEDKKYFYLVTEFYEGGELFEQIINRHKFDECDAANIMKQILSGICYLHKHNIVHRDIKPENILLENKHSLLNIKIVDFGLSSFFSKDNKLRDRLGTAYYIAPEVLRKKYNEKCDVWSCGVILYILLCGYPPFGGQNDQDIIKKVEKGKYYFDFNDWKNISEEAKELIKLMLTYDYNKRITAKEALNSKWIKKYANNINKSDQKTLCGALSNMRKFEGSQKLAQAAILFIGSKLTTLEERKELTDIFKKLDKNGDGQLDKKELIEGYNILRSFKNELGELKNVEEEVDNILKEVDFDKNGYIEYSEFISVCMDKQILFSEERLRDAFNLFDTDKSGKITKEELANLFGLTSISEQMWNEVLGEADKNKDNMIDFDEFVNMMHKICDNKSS

[6] = molecular target: Plasmodium falciparum protein kinase 6 (PK6, PF3D7_1337100) (UniProt Q8IDW1); test: PfPK6 kinase inhibitors, biochemical, TCAMS library (AID 1159586); details: recombinant PfPK6, Kinase-Glo ATP depletion luminescence
Plasmodium falciparum protein kinase 6 (PK6, PF3D7_1337100), sequence (Q8IDW1 1-305): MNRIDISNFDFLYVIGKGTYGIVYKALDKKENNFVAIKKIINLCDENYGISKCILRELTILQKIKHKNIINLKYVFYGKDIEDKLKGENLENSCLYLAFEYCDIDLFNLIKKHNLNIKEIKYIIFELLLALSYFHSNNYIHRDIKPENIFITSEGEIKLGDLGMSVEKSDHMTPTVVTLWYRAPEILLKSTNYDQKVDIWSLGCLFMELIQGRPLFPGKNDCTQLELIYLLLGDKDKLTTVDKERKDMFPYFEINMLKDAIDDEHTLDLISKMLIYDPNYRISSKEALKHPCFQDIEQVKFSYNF

[7] = molecular target: Protein kinase 7 (PK7), Plasmodium falciparum 3D7 (PF3D7_0213400) (UniProt Q7YTF7); test: inhibition of Plasmodium PK7 catalytic activity – biochemical, TCAMS antimalarial set, Kinase-Glo luminescence (AID 1159587); details: recombinant PfPK7, Kinase-Glo ATP depletion luminescence
Protein kinase 7 (PK7), Plasmodium falciparum 3D7 (PF3D7_0213400), sequence (Q7YTF7 1-343): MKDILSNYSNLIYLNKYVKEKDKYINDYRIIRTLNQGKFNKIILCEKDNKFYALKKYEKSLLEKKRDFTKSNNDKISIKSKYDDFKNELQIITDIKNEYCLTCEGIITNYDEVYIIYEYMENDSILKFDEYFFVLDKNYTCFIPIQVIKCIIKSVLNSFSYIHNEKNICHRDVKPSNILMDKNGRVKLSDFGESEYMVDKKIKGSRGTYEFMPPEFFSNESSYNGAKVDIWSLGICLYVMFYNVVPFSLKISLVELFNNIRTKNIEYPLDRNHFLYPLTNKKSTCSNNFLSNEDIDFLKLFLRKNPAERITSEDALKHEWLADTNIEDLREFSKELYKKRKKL

[8] = molecular target: Calcium-dependent protein kinase 4 (Plasmodium falciparum (isolate 3D7)) (UniProt Q8IBS5); test: PfCDPK4 kinase inhibitors, biochemical, TCAMS library (AID 1159588; cut-off not given, nearly all actives have IC50 up to about 0.91 µM); details: recombinant PfCDPK4, Kinase-Glo ATP depletion luminescence
Calcium-dependent protein kinase 4 (Plasmodium falciparum (isolate 3D7)), sequence (Q8IBS5 whole entry, looked up): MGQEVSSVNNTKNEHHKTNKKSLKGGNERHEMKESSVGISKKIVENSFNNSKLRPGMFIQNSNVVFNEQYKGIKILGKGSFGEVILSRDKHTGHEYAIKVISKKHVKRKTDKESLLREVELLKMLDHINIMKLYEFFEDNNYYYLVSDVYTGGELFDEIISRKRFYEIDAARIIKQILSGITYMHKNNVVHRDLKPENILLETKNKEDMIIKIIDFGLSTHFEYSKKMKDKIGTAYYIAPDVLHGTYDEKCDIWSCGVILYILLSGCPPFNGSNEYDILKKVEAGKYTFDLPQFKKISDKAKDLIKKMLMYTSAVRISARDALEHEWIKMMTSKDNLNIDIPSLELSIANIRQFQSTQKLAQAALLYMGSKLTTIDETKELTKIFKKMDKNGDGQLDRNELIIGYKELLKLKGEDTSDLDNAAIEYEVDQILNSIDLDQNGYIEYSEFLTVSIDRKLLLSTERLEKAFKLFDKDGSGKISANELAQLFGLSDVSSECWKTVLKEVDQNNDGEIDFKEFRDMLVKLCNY

SMILES | growth inhibition [1] | inhibition [2] [%] | inhibition [3] [%] | growth inhibition [4] | outcome [5] | outcome [6] | outcome [7] | outcome [8]
Cn1nc(-c2ccc(NC(=O)Nc3cc(C(F)(F)F)ccc3F)c(F)c2)c2cnc(NCCCn3ccnc3)nc21 | 97% (active) | 45 | 0 | 100% (active) | inactive | inactive | inactive | inactive
CCN(C(=O)c1ccc(NC(=O)c2cccs2)cc1)c1nc2c(C)cccc2s1 | 85% (active) | 24 | -3 | 89% (active) | inactive | inactive | inactive | inactive
CC[C@]1(C)C[C@@H](NC(=O)NC(=O)c2ccc(OC)cc2)[C@]2(C)[C@H](C)CC[C@]3(CCC(=O)[C@H]32)[C@@H](C)[C@@H]1OC(=O)NC(=O)c1ccc(OC)cc1 | 98% (active) | 10 | -5 | 100% (active) | inactive | inactive | inactive | inactive
COc1ccc(CN2CCCN(Cc3cccc(C(=O)Nc4ccc(C)c(F)c4)c3)CC2)cc1 | 10% | 49 | -3 | 83% (active) | inactive | inactive | inactive | inactive
O=C1C[C@@H]([S@@](=O)Cc2nccs2)N1CCOCCCCCCc1ccc(Cl)cc1 | 0% | -4 | 1 | 91% (active) | inactive | inactive | inactive | inactive
